Rows were chosen to be rich in hits. Some 6.9% of all compounds tested hit in one or more screens of this group.
HCV NS3h FP: HCV NS3 helicase inhibitors, primary screen, biochemical, fluorescence polarization, ChemBridge library | Hepatitis C virus NS3 helicase | AID 687043, 2013 | hit rate 1.6% among 16,000 | inhibition, % at 100 µM | NS3h Cy5-dT15 DNA binding;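 active means inhibition above the average over every tested compound plus 3 SD, cut at about 40% in these data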
Cy5 interf NS3h: Cy5 fluorescence quenchers or enhancers, artefact control for HCV NS3 helicase inhibitor project, biochemical, ChemBridge library, Cy5 readout. hit rate 6% among 16,000. AID 720488, 2013. Cy5-dT15 DNA with NS3h, fluorescence interference; actives lie on both sides; signal over control mean, under 1 quenches. fluorescence interference ratio at 100 µM;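 active means compound fluorescence over control fluorescence at most 0.8, a quencher, or at least a set upper limit, an enhancer; inactive means ratio between 0.8 and the set upper limit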
NS3h confirm: HCV NS3 helicase inhibitors, retest, confirmation, biochemical, fluorescence polarization, ChemBridge library; shares compounds with HCV NS3h FP; NS3h binding to Cy5-dT15 DNA; inhibition, % at 100 µM; hit rate 20% among 240;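 active means percent inhibition of 50% or more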
SSB-DNA FP CB: E. coli SSB-DNA binding inhibitors, counter-screen for HCV NS3 helicase inhibitor project, biochemical, fluorescence polarization, selected ChemBridge compounds; shares compounds with HCV NS3h FP; E. coli SSB binding Cy5-dT15; inhibition, % at 100 µM; hit rate 40% among 240;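 active means inhibition of at least 50%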;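 further: displacers lower Cy5 polarization so higher inhibition means more SSB displaced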
Target sequence (P0AGE0 whole entry, looked up): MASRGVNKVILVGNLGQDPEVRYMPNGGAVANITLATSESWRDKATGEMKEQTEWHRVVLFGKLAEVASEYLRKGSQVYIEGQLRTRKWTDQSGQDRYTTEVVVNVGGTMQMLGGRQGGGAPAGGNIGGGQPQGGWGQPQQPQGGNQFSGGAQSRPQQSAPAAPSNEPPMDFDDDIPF
Cy5 SSB fluor CB: Cy5 fluorescence interference with SSB-bound oligo, artefact control for HCV NS3 helicase inhibitor project, biochemical, E. coli SSB, selected ChemBridge compounds. shares compounds with HCV NS3h FP. Cy5-dT15/E. coli SSB fluorescence interference; actives lie on both sides. fluorescence interference ratio at 100 µM. hit rate 8% among 240;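 active means fluorescence interference ratio at or above 1.2, signal boosting, or at or below 0.8, signal quenching; inactive means ratio between 0.8 and 1.2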;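 further: ratio of compound well signal to mean negative control signal so 1 means no effect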
Cy5 fluor confirm: Cy5-DNA-NS3h complex fluorescence interference, confirmation, artefact control for HCV NS3 helicase inhibitor project, biochemical, ChemBridge library. shares compounds with HCV NS3h FP. fluorescence interference ratio at 100 µM, hits read low. hit rate 44% among 240. AID 720489, 2013. Cy5-dT15 DNA/NS3h fluorescence interference counterscreen;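 active means fluorescence interference ratio at or below 0.8 quencher or at or above a set limitenhancer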;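 further: ratio of compound fluorescence to mean of negative controls so 1 means no interference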
* marks the source's active call; other numbers are inactive results.

Results for Cc1ccc(OC(=O)C23CC4CC(CC(C4)C2)C3)c(C)n1 ?
HCV NS3h FP: -2; Cy5 interf NS3h: 0.83

How did COc1cc(/C=C2/SC(=S)N(CC(=O)Nc3cccc(C(=O)O)c3)C2=O)cc(OC)c1OC do in these assays?
HCV NS3h FP: 15; Cy5 interf NS3h: 1

Results for CCc1cc(C)cc(OCCOc2ccc(/C=C3/SC(=S)N(C)C3=O)cc2)c1 ?
HCV NS3h FP: 30; Cy5 interf NS3h: 0.97

What do the screens show for `Cc1ccc(C(O)=C2C(=O)C(=O)N(CCCC(=O)O)C2/C=C/c2ccccc2)cc1` (stereo not given)?
HCV NS3h FP: 9; Cy5 interf NS3h: 1

What do the screens show for `CCOC(=O)c1ccccc1NC(=O)CN(c1ccc(OC)cc1OC)S(C)(=O)=O`?
HCV NS3h FP: 12; Cy5 interf NS3h: 1.1

What do the screens show for `O=C(Nc1nc(-c2ccc(Cl)cc2)cs1)c1cccs1`?
HCV NS3h FP: 40; Cy5 interf NS3h: 1.2; NS3h confirm: 27; SSB-DNA FP CB: 19; Cy5 SSB fluor CB: 0.97; Cy5 fluor confirm: 0.77*

Results for C=CCc1ccccc1OCCOc1c(Br)cc(/C=c2\sc3nc4ccccc4n3c2=O)cc1OC ?
HCV NS3h FP: -2; Cy5 interf NS3h: 1

What do the screens show for `O=C1NN(c2ccc(Cl)cc2)C(=O)/C1=C\c1ccc(-c2ccc(Cl)c(C(=O)O)c2)o1`?
HCV NS3h FP: 52*; Cy5 interf NS3h: 0.8*; NS3h confirm: 36; SSB-DNA FP CB: 28; Cy5 SSB fluor CB: 0.97; Cy5 fluor confirm: 0.92

Results for COc1ccc(-c2nnc(Nc3ccccc3)c3ccccc23)cc1 ?
HCV NS3h FP: 35; Cy5 interf NS3h: 0.85

How did C=C1CSc2nc(=O)c3c4c(sc3n21)CCC4 do in these assays?
HCV NS3h FP: 6; Cy5 interf NS3h: 0.94

What do the screens show for `CC1(C)C(c2ccco2)=[N+]([O-])C2(CCCCC/C2=N/NC(N)=S)N1O` (stereo not given)?
HCV NS3h FP: -4; Cy5 interf NS3h: 1.1

What do the screens show for `N#CC1=C(S)NC(=O)C(C#N)C12CCCCC2` (stereo not given)?
HCV NS3h FP: 44*; Cy5 interf NS3h: 0.96; NS3h confirm: 19; SSB-DNA FP CB: 39; Cy5 SSB fluor CB: 0.94; Cy5 fluor confirm: 0.9

How did O=C(CCNS(=O)(=O)c1ccccc1[N+](=O)[O-])Nc1ccc(I)cc1 do in these assays?
HCV NS3h FP: 19; Cy5 interf NS3h: 0.89

How did O=C1NN(c2ccccc2)C(=O)/C1=C/c1ccc(OCCOc2ccccc2)cc1 do in these assays?
HCV NS3h FP: 8; Cy5 interf NS3h: 0.99

How did CC1=C(C(=O)Nc2ccccc2)C(c2ccncc2)C(C#N)=C(SCC(N)=O)N1 (stereo not given) do in these assays?
HCV NS3h FP: 22; Cy5 interf NS3h: 1

How did CCCC(=O)NS(=O)(=O)c1ccc(NS(C)(=O)=O)cc1 do in these assays?
HCV NS3h FP: 4; Cy5 interf NS3h: 1.1

How did COC(=O)C1=C(C)N=c2s/c(=C/c3cccnc3)c(=O)n2C1c1ccc(C(C)C)cc1 (stereo not given) do in these assays?
HCV NS3h FP: 13; Cy5 interf NS3h: 0.87

Results for Cc1[nH]c2ccccc2c1/C=N\Nc1ccc([N+](=O)[O-])cc1 ?
HCV NS3h FP: 31; Cy5 interf NS3h: 0.97

Results for O=C1NN(c2ccc(Cl)cc2)C(=O)/C1=C\c1ccc(-c2cccc(C(=O)O)c2)o1 ?
HCV NS3h FP: 55*; Cy5 interf NS3h: 0.93; NS3h confirm: 32; SSB-DNA FP CB: 61*; Cy5 SSB fluor CB: 0.85; Cy5 fluor confirm: 0.73*

What do the screens show for `COc1ccc(N(CC(=O)Nc2ccc3ccccc3c2)S(=O)(=O)c2ccc(C)cc2)c(OC)c1`?
HCV NS3h FP: 10; Cy5 interf NS3h: 1.1

What do the screens show for `O=[N+]([O-])c1ccc(S(=O)(=O)N/N=C\c2ccco2)cc1`?
HCV NS3h FP: 4; Cy5 interf NS3h: 1.1

What do the screens show for `COc1ccc(NC(=O)/C(C#N)=C/c2cc(C)n(-c3ccc(C)c([N+](=O)[O-])c3)c2C)cc1`?
HCV NS3h FP: 7; Cy5 interf NS3h: 1

What do the screens show for `O=C(O)c1cc(-c2ccc(/C=C3/Sc4ccccc4C3=O)o2)ccc1O`?
HCV NS3h FP: 110*; Cy5 interf NS3h: 0.97; NS3h confirm: 61*; SSB-DNA FP CB: 102*; Cy5 SSB fluor CB: 0.84; Cy5 fluor confirm: 0.69*

Results for O=C(O)c1ccc(Br)c(S(=O)(=O)N(CCO)CCO)c1 ?
HCV NS3h FP: -6; Cy5 interf NS3h: 1.1

How did CC1(C)CC(=O)C=C(Nc2ccc(NC3=CC(=O)CC(C)(C)C3)cc2)C1 do in these assays?
HCV NS3h FP: 44*; Cy5 interf NS3h: 1.2; NS3h confirm: -1; SSB-DNA FP CB: 8; Cy5 SSB fluor CB: 1; Cy5 fluor confirm: 0.8*

How did CC(=O)N(/C=C1\Sc2ccccc2C1=O)c1ccc(C)cc1 do in these assays?
HCV NS3h FP: 8; Cy5 interf NS3h: 1.1

Results for COc1cccc(N2C(=O)C(=O)C(=C(O)c3ccccc3)C2c2ccc(Cl)cc2)c1 (stereo not given) ?
HCV NS3h FP: 9; Cy5 interf NS3h: 1

What do the screens show for `Cc1ccc(C)n1-c1ccc(CC(=O)O)cc1`?
HCV NS3h FP: 85*; Cy5 interf NS3h: 1.1; NS3h confirm: 67*; SSB-DNA FP CB: 96*; Cy5 SSB fluor CB: 0.94; Cy5 fluor confirm: 0.84

How did CN1C=C(C(F)(F)F)C=C/C1=C(/C#N)c1nc2ccccc2s1 do in these assays?
HCV NS3h FP: 40; Cy5 interf NS3h: 1.1; NS3h confirm: 0; SSB-DNA FP CB: 9; Cy5 SSB fluor CB: 0.9; Cy5 fluor confirm: 0.71*

Results for CCOC(=O)C1=C(C)N=c2s/c(=C\c3ccc([N+](=O)[O-])o3)c(=O)n2C1c1cccs1 (stereo not given) ?
HCV NS3h FP: 8; Cy5 interf NS3h: 1

Results for O=C(O)/C=C/C(=O)NNC(=O)c1cc(O)cc(O)c1 ?
HCV NS3h FP: -2; Cy5 interf NS3h: 0.95

Results for O=C(O)CCN1C(=O)/C(=C/c2cn(-c3ccccc3)nc2-c2ccc(Br)cc2)SC1=S ?
HCV NS3h FP: 146*; Cy5 interf NS3h: 0.97; NS3h confirm: 35; SSB-DNA FP CB: 25; Cy5 SSB fluor CB: 0.92; Cy5 fluor confirm: 0.87

How did O=C(/C=C/c1ccccc1)C1=C(O)C(=O)N(c2cccc(C(F)(F)F)c2)C1c1ccc([N+](=O)[O-])cc1 (stereo not given) do in these assays?
HCV NS3h FP: 5; Cy5 interf NS3h: 0.95

Screening results as filed in PubChem BioAssay.
